Consider 31 molecules from PubChem BioAssay (EPA / NIEHS).

Records with an inconclusive call do not appear. Active and inactive are the calls of the source. How the source made its calls: active means hit-call score of the fitted dose curve at least 0.9, where 1 is the maximum; inconclusive means response in the unintended direction; inactive means score below 0.9.

One experiment can be described thus: ATG_M_06_TRANS: Attagene TRANS-FACTORIAL HepG2 Assay for M06 Transcription Factor (Internal Marker) (AID 2282983).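 Further: reporter transcript level by RT-PCR then capillary electrophoresis fluorescence.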 The settings on record: HepG2 Attagene TRANS M06 internal marker reporter. The gist of the method: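 Human liver HepG2 cells bearing transiently transfected chimeric NR-GAL4 reporter units were treated with chemicals for 24 h. Total RNA was reverse-transcribed, reporter sequences amplified and labelled, then quantified by capillary electrophoresis. Activity was fitted upward relative to DMSO.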
Regarding `CC/C=C\C#N`, the molecule was called inactive. In the case of `CCOC(=O)CC(C)C`, the molecule was called inactive. For the molecule `CC/C=C\CCOC(C)OCC` (stereo unspecified), the molecule was called inactive. On the same count and under the same terms, the same measure for `CCC=C(C)C=O`: “inactive”. As to `c1coc(CNc2ncnc3nc[nH]c23)c1`, the molecule was classed as inactive. In the case of `CCCOC(=O)CC`, the outcome was inactive. Regarding `CC(C)(C)c1cccc(O)c1`, the result was inactive. As to `COc1ccc(OC)cc1`, the result was inactive. As for `N=C1N=C(N)c2ccccc21`, the outcome was inactive. Consider `CCCCCC(=O)O[C@]1(C(C)=O)CC[C@H]2[C@@H]3CCC4=CC(=O)CC[C@]4(C)[C@H]3CC[C@@]21C`, for which the molecule was called inactive. Take `O=C1OC2(c3ccc(O)cc3Oc3cc(O)ccc32)c2ccccc21`: the molecule was classed as inactive. For `CCCCCCOC(C)=O`, the result was inactive.

Regarding `OCCCO`, the result was inactive. The same measure, in the same setting: the entry for `CCCCOC(=O)C(C)OC(=O)CCC` (stereo unspecified) is “inactive”; for `CC(=O)CC(=O)N(C)C` it is “inactive”; for `Nc1ccc(N)c([N+](=O)[O-])c1` it is “inactive”.

Take `CC(C)(CO)CO`: the molecule was classed as inactive. For `C/C=C(\C)C(=O)OC/C=C(\C)CCC=C(C)C`, the molecule was called inactive. Consider `NC(=O)c1cnccn1`, for which the result was inactive.

In the case of `C[C@H](CCC(=O)O)[C@H]1CC[C@H]2[C@@H]3CC[C@@H]4C[C@H](O)CC[C@]4(C)[C@H]3CC[C@]12C`, the molecule was classed as inactive. On to `CCCCCCC(C)O` (stereo unspecified), for which the result was inactive. On to `CC(=O)c1ccc(C)cc1`, for which the molecule was called inactive. Same read-out and setting: the same measure for `CC(C)N(c1ccccc1)C(C)C`: “inactive”.

A short description of another experiment: ATG_M_32_TRANS: Attagene TRANS-FACTORIAL HepG2 Assay for M32 Transcription Factor (Internal Marker) (AID 2282984).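 Further: transcript level of a background control reporter unit measured by RT-PCR and capillary electrophoresis.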 The settings on record: HepG2 Attagene TRANS M32 internal marker reporter. The gist of the method:
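Read-out: fluorescent reporter cDNA fragments resolved by capillary electrophoresis after RT-PCR of total RNA. Transfected HepG2 cells were exposed to chemical for 24 h. Activity scored in the positive direction relative to DMSO.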
For `CC/C=C\C#N`, the outcome was inactive. As to `CC/C=C\CCOC(C)OCC` (stereo unspecified), the molecule was called inactive. On to `O=C(C=Cc1ccccc1)OCCCc1ccccc1`, for which the outcome was inactive.

Take `CC(=N[Si](C)(C)C)O[Si](C)(C)C`: the molecule was called inactive.

`CN(C)CCC=C1c2ccccc2CCc2ccccc21`: the molecule was called inactive.

`CCC=C(C)C=O`: the result was inactive. Still for that read-out and setting: the entry for `[Cu+]` is “inactive”. Turning to `c1coc(CNc2ncnc3nc[nH]c23)c1`, the result was inactive. With `CCCOC(=O)CC`, the outcome was inactive. The same measure, in the same setting: the entry for `N=C1N=C(N)c2ccccc21` is “inactive”; for `CC(=O)CCC(=O)O` it is “inactive”. The same measure, in the same setting: the entry for `CCCCCC(=O)O[C@]1(C(C)=O)CC[C@H]2[C@@H]3CCC4=CC(=O)CC[C@]4(C)[C@H]3CC[C@@]21C` is “inactive”; for `CC1=CC(O)CC(C)(C)C1` (stereo unspecified) it is “inactive”; for `CCCCCCOC(C)=O` it is “inactive”. Still for that read-out and setting: the same measure for `OCCCO`: “inactive”; for `CCCC[N+](C)(CCCC)CCCC`: “inactive”. With `CC(=O)CC(=O)N(C)C`, the molecule was called inactive. In the case of `Nc1ccc(N)c([N+](=O)[O-])c1`, the call was inactive. With `C/C=C(\C)C(=O)OC/C=C(\C)CCC=C(C)C`, the molecule was classed as inactive.

As for `C[C@H](CCC(=O)O)[C@H]1CC[C@H]2[C@@H]3CC[C@@H]4C[C@H](O)CC[C@]4(C)[C@H]3CC[C@]12C`, the call was inactive. For the molecule `CCCCCCC(C)O` (stereo unspecified), the call was inactive. Same read-out and setting: the same measure for `O=C(OCc1ccccc1)c1ccccc1O`: “inactive”. Take `CC(=O)c1ccc(C)cc1`: the call was inactive.
